Hits are enriched below; roughly 3.7% of the tested compounds scored in any of these assays.
RE007 growth inh – less growth of the S. pombe RE007 Vpr strain; Potency, µM (top dose mostly 92.2 µM), for inactives: at the top dose activity change, negative = less growth, hits mostly inhibitors; S. pombe RE007 Vpr strain, BacTiter-Glo ATP luminescence, 24 h; hit rate 0.21% among 360,000; AID 651644; active means well fitted falling curve with a large enough effect; inconclusive means small, poorly fitted or top-dose-only effect; inactive means no such curve, though single readings can be large or run the other way; further: nearly all actives have a fitted effect of over 50% in size
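Fission yeast strain RE007, carrying one chromosomally integrated HIV-1 vpr copy, was seeded at OD 0.01 in PMG+AL medium with 23 nL pinned compound. After 24 h at 30 °C and 99% humidity, viability was read by BacTiter-Glo luminescence.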
TbPYK inhibitor – T. brucei pyruvate kinase inhibition | AID 624173 | Q57TT1 | hit rate 0.12% among 410,000 | TbPYK enzyme, Kinase-Glo Plus ATP luminescence, 45 min | Potency, µM (titrated, usually from 76.8 µM), inactives show top-dose activity, negative = inhibition, hits mostly inhibitors; further: nearly all actives have a fitted effect of over 50% in size
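Quantitative HTS: titrated library compounds versus trypanosomal pyruvate kinase in TEA buffer (pH 7.2) containing KCl, MgCl2, BSA and Tween-20. Reactions were initiated with ADP, 130 uM final. Kinase-Glo Plus luminescence was read after 45 min at RT.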
Sm TGR block – S. mansoni TGR enzyme inhibition. purified TGR, DTNB reduction, TNB absorbance 405 nm. Potency, µM (doses to about 114 µM), for the others: top-dose activity change, negative = inhibition, usual class: inhibitors. hit rate 3% among 360,000; further: nearly all actives have a fitted effect of over 60% in size
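Kinetic colorimetric format: TGR-catalysed, NADPH-driven DTNB reduction monitored via TNB absorbance. Enzyme dispensed at 20 nM; compound exposure 15 min at room temperature before reaction start.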
FMDV inh – antivirals against foot and mouth disease virus; FMDV antiviral cell-based qHTS; Potency, µM (doses to about 57.9 µM), for the others: at the highest dose activity change, negative = inhibition, actives largely listed as inhibitors; hit rate 1.2% among 410,000; calls by dose curve; tested in HEK293T cells; further: read-out not given here; nearly all actives have a fitted effect of over 45% in size
* hit, by the source's call; u = inconclusive; x = no result given; [ ] = another dose, or the depositor's remark. Unless noted, the call rests on the fitted dose curve; in most records, active means well fitted curve in the direction sought with a large enough effect; inconclusive means small, poorly fitted or top-dose-only effect, or another doubt; inactive means no such curve, though single readings can be large; an effect the other way counts as inactive or inconclusive. On the % scale 0 is the no-effect control and ±100 the full control effect; potency means the concentration at half of the fitted maximal effect.

SMILES | RE007 growth inh | TbPYK inhibitor | Sm TGR block | FMDV inh
COc1ccc(OC)c(NC(=O)c2cccc(N3C(=O)C4C5CCC(C5)C4C3=O)c2)c1 (configuration not stated) | 0% | 1% | 7% | 20µM*
Cc1cc(O)c(C(c2ccc(Cl)cc2)N2CCN(c3ccccc3)CC2)c(=O)n1Cc1ccco1 (configuration not stated) | x | 5% | 5µM* | -4%
O=C(O)CCCCCNS(=O)(=O)/C=C/c1ccccc1 | -3% | -10% | x | -4%
Cc1c(N=C2C=CC(=O)c3ccccc32)c(=O)n(-c2ccccc2)n1C | u | u | 13µM* | 35µM*
COc1cc(OC)cc(-c2n[nH]c(=S)n2-c2ccc3c(c2)OCO3)c1 | 0% | u | -1% | -17%
Fc1ccc(-n2c(-c3ccc4c(c3)OCO4)n[nH]c2=S)cc1Cl | 19% | 4µM* | -7% | 38%
CCCCN1C(=O)C(CC(=O)NC2CCCC2)CC(C(=O)N2CCOCC2)=C1C (configuration not stated) | -30% | 10% | x | 40µM*
COc1ccc(N2CSC3=C(C#N)C(c4ccc(OC)c(OC)c4)CC(=O)N3C2)c(OC)c1 (configuration not stated) | -5% | 7.9µM* | 7.9µM* | -1%
CC(C)(O)C#Cc1ccc(C(=O)NCCN2Cc3ccccc3OC(c3ccccc3F)C2)o1 (configuration not stated) | x | x | x | -10%
Cc1ncc2c(c1CNC(=O)c1cncs1)CCN(C(=O)c1ccc(-c3ccccc3)cc1)C2 | x | x | x | -5%
CCOC(=O)c1ccc2c(c1)C1C=CCC1C(C(=O)O)N2 (configuration not stated) | x | x | 7.9µM* | x
CCOC(=O)[C@]12Cc3cc4ccccc4cc3[C@H]1N(Cc1ccccc1)C(=O)c1ccccc12 | -1% | 0% | x | u
O=C(O)c1ccc(-c2cccc([N+](=O)[O-])c2)o1 | -14% | -1% | 35µM* | -5%
Cc1ccc(-c2nc3cnccn3c2Nc2ccccc2)o1 | 15% | -13% | u | -13%
CCCCn1c(CN(C)Cc2ccccc2)nc2c1c(=O)n(C)c(=O)n2C | -5% | 1% | -10% | u
COc1cc(CN2CCN(C(=O)CC(C)C)CC2)cc(OC)c1O | 7% | 8% | 13µM* | x
O=C(Nc1cccc(Cl)c1)C1C2CCC3C(CCC21)C3(Cl)Cl (configuration not stated) | -10% | 5% | -13% | 40µM*
N#Cc1cccc(NC(=O)CNc2cccc(S(=O)(=O)N3CCCCC3)c2)c1 | -15% | -5% | -2% | 35µM*
NNc1ccc2nncn2n1 | 0% | 0% | 35µM* | -13%
Cc1nc2nc(SCC(=O)Nc3cccc(Cl)c3)nn2c(C)c1Cc1ccccc1 | x | -7% | 16% | u
CCC(=O)N1c2ccc(S(=O)(=O)CCC(=O)N3CCN(c4cc(C)ccc4C)CC3)cc2CC1C (configuration not stated) | x | 1% | -1% | u
Cc1cc(C)cc(OCC(=O)Nc2nc3c(s2)CC(C(C)(C)C)CC3)c1 (configuration not stated) | x | 3% | 7% | -26%
O=C(CCl)Nc1cccc(S(=O)(=O)N2CCCCCC2)c1 | x | -4% | 11µM* | 25µM*
COc1cccc(-c2cc(C(=O)N3CCN(Cc4ccccc4)CC3)no2)c1 | -1% | -1% | 0% | 14%
c1coc(-c2nc3ccccc3nc2-c2ccco2)c1 | -12% | u | 3.5µM* | x
SMILES | RE007 growth inh | TbPYK inhibitor | Sm TGR block | FMDV inh
NC(=O)Nn1c(CCC(=O)O)ccc1-c1ccc(Br)cc1 | -4% | -2% | 14µM* | 0%
c1ccc2c(c1)[nH]c1c(N3CCCC3)ncnc12 | 5% | 1% | 5% | 13µM*
COc1cccc(NC(=O)CSc2c3c(nc4ccccc24)CCCC3)c1 | -3% | 1% | -24% | 32µM*
CCOC(=O)[C@]12Cc3ccc4ccccc4c3[C@H]1N(Cc1ccccc1)C(=O)c1ccccc12 | 9% | 1% | x | 22µM*
CS(=O)(=O)c1ccc(-c2ccc3c(c2)CC(CNC(=O)C2(N4CCOCC4)CCCCC2)O3)cc1 (configuration not stated) | x | x | x | -12%
Cc1cc(C(=O)COc2ccccc2C(N)=O)c(C)n1CC1CCCO1 (configuration not stated) | 0% | -6% | 7% | 28µM*
CCN(CC)c1c([N+](=O)[O-])ncn1C | 7% | -3% | -13% | -13%
Cc1cc2c(cc1NS(=O)(=O)c1ccc(F)cc1)n(C)c(=O)c(=O)n2C | x | -4% | 5% | -6%
COc1ccc(C(C2C(=O)CC(C)(C)CC2=O)C2C(=O)CC(C)(C)CC2=O)cc1COCC(F)(F)F | -1% | -19% | 40µM* | -11%

Assay outcomes deposited in PubChem by National Center for Advancing Translational Sciences (NCATS).
